From PubChem
Sampled rows, rich in hits. Any-hit rate of the full collection: about 3.7%.
Sm TGR inh – blocks Schistosoma mansoni thioredoxin glutathione reductase | 3% of 360,000 active | Q962Y6 | purified TGR, DTNB reduction, TNB absorbance 405 nm | Potency, µM (highest dose often 114 µM), inactives show at the top dose activity change, negative = inhibition, usual class: inhibitors | AID 485364; note: nearly all actives have a fitted effect of over 60% in size
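Kinetic colorimetric format: TGR-catalysed, NADPH-driven DTNB reduction monitored via TNB absorbance. Enzyme dispensed at 20 nM; compound exposure 15 min at room temperature before reaction start.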
TbPYK inhibitor – blocks Trypanosoma brucei pyruvate kinase | Q57TT1 | TbPYK enzyme, Kinase-Glo Plus ATP luminescence, 45 min | Potency, µM (highest dose often 76.8 µM), for inactives: at the top dose activity, negative = inhibition, hits mostly inhibitors | 0.12% of 410,000 active | AID 624173; note: nearly all actives have a fitted effect of over 50% in size
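TbPYK + substrate in 50 mM TEA pH 7.2, 100 mM KCl, 10 mM MgCl2, 0.05% BSA, 0.01% Tween-20; cpd pinned; ADP 130 uM final; 45 min RT; Kinase-Glo Plus 10 min; luminescence endpoint.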
FMDV inh – antivirals against foot and mouth disease virus | FMDV antiviral cell-based qHTS | Potency, µM (series often up to 57.9 µM), for the others: top-dose activity change, negative = inhibition, hits mostly inhibitors | 1.2% of 410,000 active; calls by dose curve; tested in HEK293T cells; note: read-out not given here; nearly all actives have a fitted effect of over 45% in size
RE007 growth inh – less growth of the S. pombe RE007 Vpr strain. Potency, µM (titrated, usually from 92.2 µM), for the others: at the highest dose activity change, negative = less growth, actives largely listed as inhibitors. AID 651644. S. pombe RE007 Vpr strain, BacTiter-Glo ATP luminescence, 24 h. 0.21% of 360,000 active; active = well fitted falling curve with a large enough effect; inconclusive = small, poorly fitted or top-dose-only effect; inactive = no such curve, though single readings can be large or run the other way; note: nearly all actives have a fitted effect of over 50% in size
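Fission yeast RE007 carrying one integrated HIV-1 vpr copy, seeded at OD 0.01 in PMG+AL medium with 23 nL pinned compound. Grown 24 h at 30 degrees; viability read by BacTiter-Glo luminescence after 5 min.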
* hit, by the source's call; ? = inconclusive; · = no result given. Unless noted, calls come from the whole dose curve; as a rule, active = well fitted curve in the direction sought with a large enough effect; inconclusive = small, poorly fitted or top-dose-only effect, or another doubt; inactive = no such curve, though single readings can be large; an effect the other way counts as inactive or inconclusive. % is set by controls: 0 for no effect and ±100 for the full control effect; potency is the fitted concentration of half-maximal effect.

SMILES	Sm TGR inh	TbPYK inhibitor	FMDV inh	RE007 growth inh
Cc1ccc(-n2nc(CO)c(C(=O)NCc3cccnc3)n2)cc1	2%	-2%	?	·
COc1ccc(-c2cc(OC(=O)c3ccc(Cl)cc3)c3c(C)oc(C)c3c(=O)c2)cc1	40µM*	-18%	?	·
O=S(=O)(c1ccccc1)c1nc(-c2ccc(F)cc2)oc1N1CCCCCC1	-2%	-3%	0%	·
COc1cccc(CC2(CO)CCCN(Cc3ccc(CO)o3)C2)c1 (stereo not drawn)	-26%	1%	-10%	3%
COC(=O)CNC(c1ccccc1)c1cc(Br)ccc1NC(=O)CCN1CCOCC1 (stereo not drawn)	8.9µM*	-27%	-1%	5%
COc1cc2sc3ccc(-c4ccc(CN5CCOCC5)cc4)cc3c(=O)c2cc1OC	·	-7%	32µM*	6%
Cc1ccccc1-c1ccc2ncnc(NCCN3CCOCC3)c2c1	·	·	-28%	·
C=CCn1c(CCSCc2ccc(OC)c(C)c2)n[nH]c1=S	-4%	7.9µM*	-14%	9%
CC(C)c1onc(C(=O)Nc2cccc(O)c2)c1[N+](=O)[O-]	?	4%	11%	0%
COc1c(C)c2c(c(O)c1CC=C(C)CCC(=O)OCCN1CCOCC1)C(=O)OC2	·	1%	·	·
Cc1cccc(C)c1N1C(=O)CC(N(O)c2ccccc2)C1=O (stereo not drawn)	14µM*	-11%	-18%	4%
COc1ccc(-c2nc(CSCC(=O)N3CCC(C(N)=O)CC3)c(C)o2)cc1OC	-30%	1%	-13%	-1%
Cc1c(CC(=O)NCCCC(=O)O)c(=O)oc2cc3c(cc12)CCC(C)(C)O3	-17%	-11%	6.3µM*	-8%
CC/C=C\[C@H](O)[C@H](O)C1=C(C)C(=O)[C@]2(O1)C(=O)N[C@@](OC)(C(=O)c1ccccc1)C2O (stereo partly drawn)	40µM*	-7%	-12%	-5%
O=C(COc1ccccc1F)OCc1cc(=O)n2nc(C3CC3)sc2n1	-4%	-1%	0%	·
Cc1cc(NC(=O)c2ccc3c(c2)OCO3)ccc1NC(=O)c1ccccc1	-6%	0%	7.9e-05µM*	9%
O=c1c2ccccc2nc(-c2ccco2)n1Cc1ccccc1	50µM*	-14%	38%	-8%
O=C(Nc1ccccc1F)c1nc(SCc2ccc(F)cc2)ncc1Cl	3%	-2%	-24%	·
O=C(Cn1c(=O)c2cc(Cl)ccc2n2nncc12)Nc1ccccc1	2%	4%	-3%	·
CC(=O)c1c(C)[nH]c(C(=O)OCC(=O)N2CCN(S(=O)(=O)c3ccc(C)cc3)CC2)c1C	-4%	-3%	-28%	3%
COC(=O)c1sc2nc(C)cc(C)c2c1N	0%	-4%	35%	-5%
Cn1nnnc1Sc1ncnc2scc(-c3cccc(F)c3)c12	-10%	2%	?	·
COc1ccccc1CNC(=O)CCCCn1c(=O)c2ccccc2n(Cc2ccccc2C)c1=O	-8%	-10%	-18%	·
CC1(C)CC(=O)c2cc(C(=O)NCc3ccco3)c(=O)n(-c3ccc(Cl)cc3)c2C1	32µM*	1%	-21%	-6%
CCOC(=O)CSc1nc2sc(C)c(C)c2c(=O)[nH]1	0%	0%	-13%	-18%
SMILES	Sm TGR inh	TbPYK inhibitor	FMDV inh	RE007 growth inh
CCOc1ccc2oc(C(=O)N(C)CCc3ccc(OC)c(OC)c3)c(C)c2c1	-19%	-4%	-12%	1%
CCN1CCN(c2cc(N3CCN(C(=O)c4ccco4)CC3)c3c4c(onc24)-c2ccccc2C3=O)CC1	7.1µM*	-13%	?	-19%
Cc1ccc(CSCC(=O)N(C)CC(=O)Nc2ccc(Br)cc2C)cc1	50µM*	1%	-13%	-2%
CCOc1cc(C2c3c(n[nH]c3C)C(=O)N2c2ccc(C)cc2)ccc1O (stereo not drawn)	18µM*	3%	23%	8%
Cc1ccc(C(=O)N(Cc2cc3cc4c(cc3nc2N2CCOCC2)CCC4)CC2CCCO2)cc1 (stereo not drawn)	·	·	25%	·
CCc1c(-c2ccccc2)nc2ccccc2c1C(=O)NC(C)c1ccccc1 (stereo not drawn)	2%	5%	-15%	·
O=C1CC(/C=C/c2ccco2)=Nc2ccccc2N1	45µM*	-10%	-11%	0%
